Here are results for three molecules from PubChem BioAssay (NCI).

This is part of a sample that, as a whole, favours compounds with a hit. Of some 83,000 tested, about 20% had one in any assay.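 Activity criterion: percent growth below 10, measured after cells in 96-well plates were exposed to a single compound concentration for 48 hours.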 Unmarked numbers belong to inactive results. Active and inactive are the calls of the source.

What all share (assay): NCI-60 one-dose screen, 48 h (100 = growth as untreated, 0 = no growth, -100 = all killed)
What all share (settings): 10 µM

Assay [1] relates to 786-0 renal.
Assay [2] deals with MALME-3M melanoma.
Assay [3] has as its system UACC-257 melanoma.
Assay [4] has as its system SK-MEL-2 melanoma.
Assay [5] concerns EKVX NSCLC.
Assay [6] deals with SN12C renal.
Assay [7] relates to TK-10 renal.
The test system of assay [8] is ACHN renal.
In assay [9] the test system is CAKI-1 renal.
For assay [10], the system named is A498 renal.
In assay [11] the test system is RPMI-8226 leukemia.
In assay [12] the test system is OVCAR-8 ovarian.
In assay [13] the test system is OVCAR-4 ovarian.
Assay [14] relates to SK-OV-3 ovarian.
Assay [15] deals with IGROV1 ovarian.
The subject of assay [16] is OVCAR-3 ovarian.
Assay [17] concerns BT-549 breast.
Assay [18] concerns MDA-MB-435 melanoma.
The subject of assay [19] is HCT-116 colon.
Assay [20] has as its system HCC-2998 colon.

On to `N#C[Se]CC(=O)Nc1cccc(C(F)(F)F)c1`, for which the growth in assay [1] was -54% (active); in [2], -95.3% (active); in assay [3], -33.3% (active); in assay [4], -31.1% (active); in [5], -94.5% (active); in [6], -78.1% (active). Moreover, the growth was -79.8% (active) in assay [7]; -38% (active) in assay [8]; -72.1% (active) in [9]; -69.6% (active) in assay [10]; 10.2% in assay [11]; -49.9% (active) in [12]. In addition, the growth in assay [13] was 36.8%; in assay [14], 14%; in assay [15], -64.5% (active); in assay [16], -13.7% (active); in assay [17], -90.2% (active); in assay [18] it was -18.1% (active). Besides, the growth in assay [19] is -66.8% (active); in assay [20], 54.7%.
Regarding `COC(=O)C[C@](O)(CCC(C)C)C(=O)O[C@@H]1C(OC)=C[C@]23CCCN2CCc2cc4c(cc2[C@H]13)OCO4`, the growth in assay [1] is -46.8% (active); in assay [2], -90.9% (active); in [3], -66.7% (active); in assay [4], -85.9% (active); in assay [5] it was -23.9% (active); in [6], -26.7% (active). In addition, the growth in assay [7] is -23.8% (active); in assay [8], -25.1% (active); in [9], -13.1% (active); in assay [10], -46.5% (active); in assay [11] it was -30.2% (active); in assay [12] it was -62.9% (active). For the same molecule, the growth in assay [13] was -42.4% (active); in assay [14], -25.6% (active); in [15], -29.3% (active); in assay [16], -26.9% (active); in [17] it was -42% (active); in assay [18] it was -84% (active). Further, the results for the growth in assay [19] and in [20] were -27.5% (active) and -89.9% (active), respectively.
As for `COCCOCCOCCOc1ccc(-n2cc(-c3ccc(O[C@H]4O[C@@H]5OC6(C)CC[C@H]7[C@H](C)CC[C@@H]([C@H]4C)[C@@]57OO6)cc3)nn2)cc1`, the growth in assay [1] was 56.7%; in [2] it was 8.12% (active); in assay [3], 39.7%; in [4], 16.8%; in [5], 26.7%; in [6] it was 83%. Also, the growth in assay [7] is 36.7%; in assay [8], 17.4%; in assay [9], 25%; in [10] it was 93.8%; in [11], 20.9%; in assay [12] it was 22.2%. The growth is 28.8% in assay [13]; 84% in [14]; 50.2% in [15]; 46% in assay [16]; 3.83% (active) in assay [17]; 19.3% in assay [18]. Further, the growth is 37.3% in [19] and 59.2% in assay [20].
